Some test systems named below: HCT-15 colon; HT29 colon; SNB-75 CNS; SNB-19 CNS; U251 CNS; PC-3 prostate; SK-MEL-5 melanoma; UACC-62 melanoma; LOX IMVI melanoma; SK-MEL-28 melanoma; SK-MEL-2 melanoma; EKVX NSCLC; SN12C renal; UO-31 renal; TK-10 renal; ACHN renal; CAKI-1 renal; A498 renal; CCRF-CEM leukemia; MOLT-4 leukemia.
Experiment in all cases: NCI-60 one-dose screen, 48 h (100 = growth as untreated, 0 = no growth, -100 = all killed)
What all share (settings): 10 µM unless noted

Molecules are shown by their SMILES. Values joined by “and” are separate entries in the source; they are usually repeats but may differ in a detail not shown here. Equal values may be shown once. Compounds without any hit were thinned out: in the full panel of roughly 83,000, 20% have a hit.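 Negative percent growth values reflect cell death: -40 means 40% of the cells present at the start died, and -100 means all died.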 Active and inactive are the calls of the source. Rule for the calls: active = growth percent below 10; inactive = the rest.

Turning to `Clc1ccc(SSc2ccc(Cl)cc2)cc1`, the growth was 98.8% (inactive) and 92.4% (inactive) in the assay with HCT-15 colon; 98.1% (inactive) and 98.2% (inactive) in the assay with HT29 colon; 74.4% (inactive) and 67% (inactive) with SNB-75 CNS; 93.7% (inactive) and 89.2% (inactive) with SNB-19 CNS; 93.4% (inactive) and 61% (inactive) with U251 CNS; 87.3% (inactive) and 46.5% (inactive) in the assay on PC-3 prostate. In addition, the growth with SK-MEL-5 melanoma was 105% (inactive) and 73.3% (inactive); in the assay on UACC-62 melanoma, 96.9% (inactive) and 95.8% (inactive); in the assay on LOX IMVI melanoma, 97.6% (inactive) and 7.12% (active); with SK-MEL-28 melanoma, 96.9% (inactive) and 103% (inactive); in the assay on SK-MEL-2 melanoma it was 101% (inactive) and 111% (inactive); in the assay with EKVX NSCLC, 103% (inactive) and 68.6% (inactive). Besides, the growth in the assay on SN12C renal was 97.5% (inactive) and 42.4% (inactive); in the assay with UO-31 renal it was 85% (inactive) and 46.7% (inactive); in the assay on TK-10 renal, 88% (inactive) and 106% (inactive); in the assay on ACHN renal, 99.4% (inactive) and 99.7% (inactive); in the assay with CAKI-1 renal, 95.8% (inactive) and 94.5% (inactive); in the assay on A498 renal, 87.9% (inactive) and 74.6% (inactive). For the same compound, the growth in the assay on CCRF-CEM leukemia was 97.9% (inactive); in the assay on MOLT-4 leukemia, 98.6% (inactive).

For the compound `CNC(=O)c1cccc(-c2ccc3c(N4CCOC[C@@H]4C)nc(N4CCOC[C@@H]4C)nc3n2)c1`, the growth was 9.22% (active) and 7.13% (active) in the assay with HCT-15 colon; 18.3% (inactive) and 1.73% (active) in the assay with HT29 colon; -32.8% (active) and -40.5% (active) in the assay on SNB-75 CNS; 10.2% (inactive) and 8.05% (active) with SNB-19 CNS; 9.22% (active) and 6.58% (active) in the assay on U251 CNS; 6.6% (active) and 7.98% (active) with PC-3 prostate. The growth in the assay with SK-MEL-5 melanoma is -38.2% (active) and -49.8% (active); with UACC-62 melanoma it was -24.9% (active) and -51.8% (active); with LOX IMVI melanoma, 3.01% (active) and -1.67% (active); with SK-MEL-28 melanoma, -15.7% (active) and -26.3% (active); in the assay with SK-MEL-2 melanoma it was -8.99% (active); with EKVX NSCLC, -5% (active) and 2.98% (active). The growth was 12.5% (inactive) and 5.62% (active) in the assay with SN12C renal; -3.68% (active) and -24.2% (active) in the assay on UO-31 renal; -11.3% (active) and -31.2% (active) in the assay with TK-10 renal; 0.741% (active) and -1.46% (active) in the assay with ACHN renal; 9.85% (active) and -15.3% (active) in the assay on CAKI-1 renal; -35.6% (active) and -37.8% (active) in the assay with A498 renal. Besides, the growth with CCRF-CEM leukemia is 28% (inactive) and 20.3% (inactive); in the assay with MOLT-4 leukemia it was 16.8% (inactive) and 8.62% (active).

For `Cc1cc(C)c(N)c(Br)c1`, the growth was 106% (inactive) and 95.4% (inactive) in the assay with HCT-15 colon; 102% (inactive) and 90.4% (inactive) in the assay with HT29 colon; 83.3% (inactive) and 74.5% (inactive) with SNB-75 CNS; 107% (inactive) and 94.7% (inactive) in the assay on SNB-19 CNS; 105% (inactive) and 104% (inactive) with U251 CNS; 102% (inactive) and 91.9% (inactive) in the assay on PC-3 prostate. The growth was 103% (inactive) and 96.3% (inactive) with SK-MEL-5 melanoma; 108% (inactive) and 94.5% (inactive) in the assay with UACC-62 melanoma; 106% (inactive) and 96.4% (inactive) with LOX IMVI melanoma; 110% (inactive) and 102% (inactive) in the assay on SK-MEL-28 melanoma; 96.9% (inactive) and 99.3% (inactive) in the assay with SK-MEL-2 melanoma; 110% (inactive) and 97.1% (inactive) with EKVX NSCLC. For the same compound, the growth in the assay with SN12C renal was 110% (inactive) and 101% (inactive); with UO-31 renal, 92.3% (inactive) and 87.9% (inactive); in the assay with TK-10 renal, 108% (inactive) and 112% (inactive); in the assay on ACHN renal, 106% (inactive) and 95.4% (inactive); with CAKI-1 renal, 91.4% (inactive) and 74.5% (inactive); with A498 renal it was 134% (inactive) and 88.8% (inactive). Also, the growth with CCRF-CEM leukemia was 97.4% (inactive) and 90.1% (inactive); in the assay on MOLT-4 leukemia it was 106% (inactive) and 111% (inactive).

Turning to `O=[N+]([O-])c1ccc(N/N=C\c2cc(Br)ccc2O)nc1`, the growth was 21.6% (inactive) and 31.2% (inactive) in the assay with HCT-15 colon; 27.8% (inactive) with HT29 colon; 38.3% (inactive) and 47.7% (inactive) with SNB-75 CNS; 29.2% (inactive) and 28.4% (inactive) in the assay on SNB-19 CNS; 16.6% (inactive) and 5.3% (active) with U251 CNS; 25.8% (inactive) with PC-3 prostate. The growth was -3.76% (active) and -35.9% (active) in the assay on SK-MEL-5 melanoma; 1.29% (active) and -17.2% (active) with UACC-62 melanoma; 10.5% (inactive) and -18.4% (active) in the assay with LOX IMVI melanoma; 37.9% (inactive) and 34.1% (inactive) in the assay with SK-MEL-28 melanoma; 39.7% (inactive) in the assay with SK-MEL-2 melanoma; 81% (inactive) and 46.4% (inactive) with EKVX NSCLC. The growth in the assay on SN12C renal was 22.3% (inactive) and 20.3% (inactive); with UO-31 renal, -6.22% (active) and -11.8% (active); in the assay with TK-10 renal, 22.1% (inactive) and 37.9% (inactive); with ACHN renal, 4.98% (active) and 10.6% (inactive); with CAKI-1 renal it was 0.337% (active) and 2.29% (active); in the assay on A498 renal, 69.5% (inactive). The growth is 17.5% (inactive) and -4.06% (active) in the assay on CCRF-CEM leukemia; 12% (inactive) and -9.48% (active) with MOLT-4 leukemia.

`CC(CN=Cc1ccccc1O)N=Cc1ccccc1O` (stereo not drawn): the growth is 105% (inactive) and 97.2% (inactive) in the assay with HCT-15 colon; 115% (inactive) and 110% (inactive) in the assay with HT29 colon; 104% (inactive) and 82.4% (inactive) with SNB-75 CNS; 96.1% (inactive) and 101% (inactive) in the assay on SNB-19 CNS; 96.6% (inactive) and 104% (inactive) in the assay on U251 CNS; 96% (inactive) and 95.8% (inactive) in the assay with PC-3 prostate. Besides, the growth in the assay on SK-MEL-5 melanoma is 102% (inactive) and 106% (inactive); in the assay with UACC-62 melanoma, 107% (inactive) and 105% (inactive); in the assay on LOX IMVI melanoma, 101% (inactive) and 88.8% (inactive); with SK-MEL-28 melanoma it was 117% (inactive) and 102% (inactive); with SK-MEL-2 melanoma, 154% (inactive) and 102% (inactive); with EKVX NSCLC, 102% (inactive) and 111% (inactive). The growth with SN12C renal was 90.4% (inactive) and 98.7% (inactive); with UO-31 renal, 107% (inactive) and 80.3% (inactive); in the assay on TK-10 renal, 110% (inactive) and 106% (inactive); with ACHN renal, 103% (inactive) and 93.8% (inactive); in the assay with CAKI-1 renal it was 93.6% (inactive) and 99.1% (inactive); with CCRF-CEM leukemia it was 92.3% (inactive) and 96.2% (inactive).

As for `CCOC(=O)Nc1ccc2c(c1)/C(=N\NC(N)=S)c1ccccc1-2`, the growth with HCT-15 colon was 22.1% (inactive) and 38.2% (inactive); in the assay with HT29 colon it was 29.6% (inactive) and 25.8% (inactive); with SNB-75 CNS, 70.2% (inactive) and 66.4% (inactive); in the assay with SNB-19 CNS, 78.4% (inactive) and 75.3% (inactive); in the assay on U251 CNS, 52.6% (inactive) and 48.8% (inactive); in the assay on PC-3 prostate, 42.5% (inactive) and 90.9% (inactive). For the same compound, the growth in the assay with SK-MEL-5 melanoma is 38.1% (inactive) and 44.2% (inactive); in the assay on UACC-62 melanoma, 37.3% (inactive) and 51.3% (inactive); in the assay with LOX IMVI melanoma, 54.4% (inactive) and 58.4% (inactive); in the assay on SK-MEL-28 melanoma, 50% (inactive) and 75.4% (inactive); in the assay with SK-MEL-2 melanoma it was 70.1% (inactive) and 93.2% (inactive); with EKVX NSCLC, 68.3% (inactive) and 70.8% (inactive). In addition, the growth in the assay with SN12C renal was 73.3% (inactive) and 71.9% (inactive); with UO-31 renal, 68% (inactive) and 82.5% (inactive); with TK-10 renal, 82.2% (inactive) and 107% (inactive); in the assay on ACHN renal, 56.8% (inactive) and 68.7% (inactive); in the assay with CAKI-1 renal it was 43% (inactive) and 73.4% (inactive); in the assay on A498 renal, 46.6% (inactive) and 65.5% (inactive). In addition, the growth in the assay on CCRF-CEM leukemia is 19.9% (inactive) and 27.8% (inactive); with MOLT-4 leukemia, 46% (inactive) and 41.8% (inactive).

On to `CNC(=O)c1ccc(C)c(-n2c(C)cc(OCc3ccc(F)cc3F)c(Br)c2=O)c1`, for which the growth in the assay with HCT-15 colon was 91% (inactive) and 97.1% (inactive); with HT29 colon, 56.4% (inactive) and 76.5% (inactive); in the assay with SNB-75 CNS it was 63.3% (inactive) and 86.1% (inactive); in the assay with SNB-19 CNS it was 75.8% (inactive) and 91.1% (inactive); with U251 CNS it was 80.1% (inactive) and 78.6% (inactive); in the assay with PC-3 prostate it was 74.8% (inactive) and 66.5% (inactive). The growth with SK-MEL-5 melanoma is 56.4% (inactive) and 87.9% (inactive); in the assay on UACC-62 melanoma, 56.5% (inactive) and 73.4% (inactive); in the assay on LOX IMVI melanoma, 83.2% (inactive) and 93.6% (inactive); in the assay with SK-MEL-28 melanoma it was 104% (inactive) and 97.9% (inactive); with SK-MEL-2 melanoma, 89.3% (inactive); with EKVX NSCLC it was 78.7% (inactive) and 87.7% (inactive). Also, the growth was 83.7% (inactive) and 86.1% (inactive) with SN12C renal; 52.5% (inactive) and 71.8% (inactive) in the assay with UO-31 renal; 74.6% (inactive) and 102% (inactive) in the assay on TK-10 renal; 68.6% (inactive) and 88.2% (inactive) with ACHN renal; 62.9% (inactive) and 79.1% (inactive) in the assay on CAKI-1 renal; 78.7% (inactive) with A498 renal. Further, the growth in the assay on CCRF-CEM leukemia was 77.4% (inactive) and 89.1% (inactive); with MOLT-4 leukemia it was 78.8% (inactive) and 91.8% (inactive).
